A selection: hits, their analogues and other compounds. The true share with any hit is near 12%.
Shiga toxin inh – inhibitors of Shiga toxin in Vero cells; hit rate 9.2% among 290,000; Vero cells, Shiga toxin protein synthesis inhibition reporter; AID 2315; inhibition, % at 38.7 µM; in the data active means inhibition mostly above about 28%, no sharp cut-off; inactive means mostly below about 43%; further: 0% is about no effect
CHX counter – affects cycloheximide protein synthesis inhibition readout, counter-screen. cell reporter, cycloheximide protein synthesis inhibition counterscreen. max response, %. hit rate 12% among 300,000. AID 2314; in the data active means max response mostly above about 13%, no sharp cut-off; inactive means mostly below about 14%; further: read at 38.3 µM for the half of the compounds with a filed dose; 0% is about no effect
Sm TGR block – blocks Schistosoma mansoni thioredoxin glutathione reductase; Q962Y6; purified TGR, DTNB reduction, TNB absorbance 405 nm; Potency, µM (titrated, usually from 114 µM), for inactives: top-dose activity change, negative = inhibition, most hits filed as inhibitors; hit rate 3% among 360,000; AID 485364; active means well fitted inhibition curve with a large enough effect; inconclusive means small, poorly fitted or top-dose-only effect; inactive means no such curve, though single readings can be large or run the other way; further: potency means the concentration at half of the fitted maximal effect; on the % scale 0 is the no-effect control and ±100 the full control effect; nearly all actives have a fitted effect of over 60% in size
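TGR 20 nM + NADPH 100 uM (dispensed conc.), cpd preinc 15 min RT; start with NADPH (500 uM addition) then DTNB (15 mM addition). Kinetic TNB absorbance, 405 nm filter. Four-parameter Hill fit across titration.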
FMDV antiviral – foot and mouth disease virus antiviral activity | Potency, µM (highest dose often 57.9 µM), for the others: top-dose activity change, negative = inhibition, most hits filed as inhibitors | FMDV antiviral cell-based qHTS | hit rate 1.2% among 410,000; calls by dose curve; tested in HEK293T cells; further: read-out not given here; potency means the concentration at half of the fitted maximal effect; on the % scale 0 is the no-effect control and ±100 the full control effect; nearly all actives have a fitted effect of over 45% in size
Numbers without * were called inactive; ? = inconclusive; / = no result given.

SMILES	Shiga toxin inh	CHX counter	Sm TGR block	FMDV antiviral
N/C(=N\OC(=O)c1ccoc1)c1ccc(Br)cc1	90*	74*	-17%	56%
Cc1c(S(=O)(=O)c2ccccn2)c(N)n(Cc2cccc(Cl)c2)c1C	-6	1	2µM*	19%
O=C(Nc1nc2cc3c(cc2s1)OCCO3)c1ccc([N+](=O)[O-])o1	45*	48*	-1%	-23%
Cc1ccc(-n2nc(C)c3c(C(=O)NCc4ccc(F)cc4)cc(C)nc32)cc1	/	/	9%	-7%
COc1ccc(/C=C/C(=O)OCC(=O)N2CC(=O)Nc3ccccc32)cc1	-17	-1	-1%	0%
c1ccc(-n2ncc3c(NCCCN4CCOCC4)ncnc32)cc1	148*	34*	0%	46%
O=C1N=C(N2CCCCC2)S/C1=C\c1ccc(Br)cc1	-16	1	12%	32%
CC1=NN(C(N)=S)C(=O)C1N=Nc1ccc(C)cc1C (stereo unspecified)	59*	29*	-2%	/
COc1ccccc1C(=O)Nc1nc2n(n1)C(c1ccc(F)cc1)C=C(c1ccc(Cl)cc1)N2 (stereo unspecified)	/	/	-1%	-17%
CC(C)NS(=O)(=O)c1ccc(CCC(=O)NCc2ccco2)cc1	28	-3	45µM*	1%
Cc1ccc(CNC(=O)Nc2ccccc2)c(C)c1	64*	31*	-11%	47%
C/C(=N\NC(=O)C(N)=O)c1ccc(NC(=O)c2cccs2)cc1	69*	33*	/	52%
Cc1cc2ccccc2n1CCNC(=O)c1ccccc1F	/	/	-2%	1%
COc1cccc(-n2cc(C(=O)OCc3ccc(F)c(F)c3)c3ccccc3c2=O)c1	/	/	-2%	0%
O=C(CCl)N(Cc1cc(=O)[nH]c2ccccc12)c1ccccc1	-7	-2	3.5µM*	14µM*
Cc1nc(Nc2ccccc2)sc1C(=O)c1ccc(F)cc1	143*	67*	-12%	50%
COc1cccc(Cn2c(=O)oc3ccccc32)c1	45*	41*	6%	26%
CCC1CN(C(=O)N2CCC(C(=O)NCCc3ccc(C)cc3)CC2)c2ccccc2O1 (stereo unspecified)	/	/	-1%	?
CCN(C(=O)c1cnc(N2CCOCC2)c2ccccc12)c1cc(C)ccc1C	/	/	-2%	-23%
CN(C)C1CSSSC1	-7	-3	/	/
COc1ccc2nc(NC(=O)C3CCN(S(=O)(=O)c4cccc5nsnc45)CC3)sc2c1	-3	-2	16%	7.9µM*
Cc1ccc(CNc2nc(C)c(-c3ccn(CCN4CCOCC4)n3)s2)o1	/	/	/	-12%
CCOc1c(OC(C)=O)ccc(/C=C/c2ccc3cccc(OC)c3n2)c1[N+](=O)[O-]	36*	40*	-22%	12%
CC1=NN(c2nc(-c3ccccc3)cs2)C(=O)C1N=Nc1ccccc1 (stereo unspecified)	53*	43*	8%	0%
Cn1cnnc1SCC(=O)Nc1ccc(C#N)cc1	/	/	1%	0%
SMILES	Shiga toxin inh	CHX counter	Sm TGR block	FMDV antiviral
O=c1oc2cc(O)ccc2cc1-c1ccc2c(c1)OCCO2	/	/	/	-6%
CCOC(=O)c1ccc(NC(=O)c2c(-c3c(F)cccc3Cl)noc2C)cc1	/	/	2%	?
Cc1oc2ccc(O)c(CN3CCCC(C)C3)c2c1C(=O)Nc1ccccc1 (stereo unspecified)	/	/	14%	0%
Cc1ccc(Cl)c(NC(=O)Nc2csc3c2CCCC3)c1	/	/	9%	34%
CSCC(=O)N1CCCC(CNC(=O)c2ccccc2Cl)C1 (stereo unspecified)	28	15*	17%	-11%
Cc1nc(-c2ccc(Cl)cc2)sc1CCNC(=O)c1cccs1	/	/	-1%	-14%
Nc1nn(-c2cccc(F)n2)cc1-c1ccc(Cl)cc1	77*	23*	-1%	-18%
CCc1nc(SCc2nc3ccccc3[nH]2)c2oc3ccccc3c2n1	8	14*	54%	?
COCC(C)NC(=O)c1cc2c(=O)n3cccc(C)c3nc2s1 (stereo unspecified)	/	/	7%	-11%
O=C(CCNS(=O)(=O)c1ccc2c(c1)CCN2C(=O)C1CC1)Nc1ccc(Cl)cc1	/	/	-5%	-21%
COCCn1c(C)cc(C(=O)CN2C(=O)NC3(CCCCCCC3)C2=O)c1C	93*	52*	0%	/
CCOC(=O)c1nn(-c2ccc([N+](=O)[O-])cc2)cc1O	46*	31*	16%	40%
CCOC(=O)CC1COCCN1C(=O)c1ccc2oc(Cc3ccccc3)nc2c1 (stereo unspecified)	62*	48*	5%	63%
O=C(c1ccc(CSc2nc3ccncc3[nH]2)cc1)N1CCCCCC1	39	18*	0%	?
Cc1ccc2nc3ccc(N4CCCCCCC4)nn3c(=O)c2c1	56*	28*	5%	15%
CC(C)OC(=O)c1ccc(OC(=O)c2cccnc2)cc1	13	12*	-1%	25%
Cc1cccc(CNCCn2cc(C(=O)Nc3ccccc3)nn2)c1	/	/	/	10%
CC(NCC(O)COCCC12CC3CC(CC(C3)C1)C2)c1ccccc1 (stereo unspecified)	-17	-6	/	32µM*
CN1CCN(C(=O)C2=C[C@H](c3csc4ccccc34)C[C@H](OCCCCO)O2)CC1	-10	1	40µM*	-3%
COc1ccccc1OCc1nnc(-c2ccccc2)o1	/	/	2%	23%
CN(C)c1ccc(C(=O)c2ccccc2C(=O)O)cc1[N+](=O)[O-]	4	-2	2%	-16%
COc1ccc(N(C(=O)/C=C\C(=O)Nc2ccc(Cl)cc2)C(C(=O)NCc2ccco2)c2ccc(C)cc2)cc1 (stereo unspecified)	/	/	7.9µM*	-13%
COc1cccc2cc(/C(=N/O)c3ccc(Br)cc3)oc12	-10	5	-2%	-19%
COc1ccc(/C=N/Nc2nncn2N)cc1Br	/	22*	-15%	28%
O=C(c1ccncc1)N1CCC2(CC1)CCN(c1ccccn1)CC2	/	/	/	-26%
SMILES	Shiga toxin inh	CHX counter	Sm TGR block	FMDV antiviral
CC(C)c1ccc(CN(C(=O)c2cc3ccccc3oc2=O)C2CCS(=O)(=O)C2)cc1 (stereo unspecified)	-1	15	-14%	44%
Cc1ccc(OCc2ccc(C(=O)N3CCOCC3)cc2)cc1C	54*	31*	-10%	/
Cc1ccc(Cn2c(NCCc3ccccc3)nc3c2c(=O)n(C)c(=O)n3C)cc1	-8	-4	-1%	16µM*
O=C(Cn1cccc1)N1CCc2ccccc21	17	17	-11%	23%
COc1cccc(CNc2nccn(-c3cc(C)cc(C)c3)c2=O)c1	/	/	3%	-16%
CCc1ccc(NC(=O)c2cc(C)nn2-c2ccccc2)cc1	26	13*	4%	8%
